Only some compounds are listed: those with a hit (about 8.1% of all), similar ones and a draw of the others.
VP16 counter: counter-screen for ROR gamma inhibitors: Gal4-VP16 reporter | 310,000 compounds, 3.5% hits | AID 2546 | Potency, µM (highest dose often 53.6 µM), most hits filed as inhibitors | Drosophila S2 Gal4-VP16 UAS-luciferase, luminescence, 20 h;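 note: Gal4-VP16 expression switched on by copper sulfate through the metallothionein promoter; nearly all actives have a fitted effect of over 50% in size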
ClpP mod: qHTS Assay for Activators of ClpP; purified B. subtilis ClpP, FRET peptide cleavage, 20 min; 340,000 compounds, 1.9% hits; Potency, µM (titrated, usually from 57.5 µM); active = well fitted falling curve with a large enough effect; inconclusive = small, poorly fitted or top-dose-only effect; inactive = no such curve, though single readings can be large or run the other way; note: the source files actives as falling curves though it sought activators and does not explain the sign; nearly all actives have a fitted effect of over 65% in size
Target sequence (P80244 whole entry, looked up): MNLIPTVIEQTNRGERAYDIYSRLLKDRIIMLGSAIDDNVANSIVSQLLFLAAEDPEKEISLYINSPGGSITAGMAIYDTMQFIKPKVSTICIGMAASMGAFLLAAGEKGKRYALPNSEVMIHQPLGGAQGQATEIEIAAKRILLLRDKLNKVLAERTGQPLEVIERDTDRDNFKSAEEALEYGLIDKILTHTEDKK
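Buffer: 100 mM Tris/HCl pH8, 100 mM KCl, 0.05% low protease BSA, 2.5% glycerol, 0.01% Tween-20. ClpP 10 microg/mL final; 20 min RT; delta FRET normalized to ADEP and DMSO controls.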
RORg inh: inhibitors of mouse ROR gamma transcriptional activity; P51450; Drosophila S2 Gal4-RORgamma UAS-luciferase reporter, 20 h; Potency, µM (doses to about 53.6 µM), actives largely listed as inhibitors; 310,000 compounds, 5.4% hits; AID 2551; note: nearly all actives have a fitted effect of over 60% in size
Target sequence (P51450 whole entry, looked up, the tested form may be a part): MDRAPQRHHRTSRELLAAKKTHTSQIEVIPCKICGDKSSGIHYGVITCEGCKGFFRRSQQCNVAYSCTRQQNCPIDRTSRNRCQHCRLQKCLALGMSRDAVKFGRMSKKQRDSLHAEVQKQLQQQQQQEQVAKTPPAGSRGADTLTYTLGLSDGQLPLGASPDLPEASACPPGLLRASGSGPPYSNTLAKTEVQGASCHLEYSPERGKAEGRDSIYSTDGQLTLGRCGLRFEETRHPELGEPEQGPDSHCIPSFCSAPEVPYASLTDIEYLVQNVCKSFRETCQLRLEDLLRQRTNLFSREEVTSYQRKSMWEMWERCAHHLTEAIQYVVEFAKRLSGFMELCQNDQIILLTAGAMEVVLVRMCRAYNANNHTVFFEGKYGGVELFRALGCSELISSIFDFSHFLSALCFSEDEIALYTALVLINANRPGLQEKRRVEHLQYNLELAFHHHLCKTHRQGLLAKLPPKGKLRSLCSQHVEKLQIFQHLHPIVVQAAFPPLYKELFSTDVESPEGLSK
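Compounds are pin-transferred onto Drosophila Schneider cells expressing a copper-inducible Gal4–ROR gamma transactivation domain fusion. After 1 hr, copper sulfate is added to 700 uM final; luciferase is read 20 hr later.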
Epigenetic derep: derepresses silenced GFP reporter in murine cells; 280,000 compounds, 0.2% hits; Potency, µM (series often up to 53.9 µM), most hits filed as activators; AID 1865; murine LDR cells, GFP reporter derepression, 30 h; note: nearly all actives have a fitted effect of over 60% in size
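Derepression of a silenced CMV-GFP reporter in murine LDR cells is scored by enumerating GFP-positive cells with a laser-scanning microplate cytometer after 30 hours of treatment at 37 C.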
Sfp inh: inhibitors of Bacillus subtilis Sfp phosphopantetheinyl transferase. Q9F4F7. Biochemical Sfp PPTase activity, qHTS. Potency, µM, actives largely listed as inhibitors. 310,000 compounds, 3.5% hits. AID 1490;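 note: the enzyme is Sfp with the accession as filed and its product quenches rhodamine fluorescence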
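Fluorescence-quenching assay with 15 nM Sfp, 5 uM rhodamine-CoA and 12.5 uM BHQ-2-labelled ybbR peptide in pH 7.6 Hepes/MgCl2 buffer. Enzyme was pre-incubated with compound for 15 min at room temperature. Rate was taken from the 30-min fluorescence change (525/598 nm).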
PINK1 expr mod: PINK1 expression modulation | Potency, µM (highest dose often 76.6 µM), actives largely listed as activators | PINK1 immunofluorescence, high-content cytometry, 24 h | 410,000 compounds, 0.2% hits; active = well fitted activation curve with a large enough effect; inconclusive = small, poorly fitted or top-dose-only effect; cell line not stated here; note: nearly all actives have a fitted effect of over 65% in size
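Stable cell line treated 24 h with compounds at 5 concentrations (CCCP controls), then fixed and immunostained for PINK1 plus nuclear and cell stains; PINK1 immunofluorescence quantified by laser-scanning microplate cytometry.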
Hits are given with their value; . = inactive; ? = inconclusive; / = no result shown; ! = not confirmed by another sample; [ ] = dose if it differs, or a comment. Unless noted, calls come from the whole dose curve; as a rule, active = well fitted curve in the direction sought with a large enough effect; inconclusive = small, poorly fitted or top-dose-only effect, or another doubt; inactive = no such curve, though single readings can be large; an effect the other way counts as inactive or inconclusive.

SMILES	VP16 counter	ClpP mod	RORg inh	Epigenetic derep	Sfp inh	PINK1 expr mod
COc1ccc(C(=O)/C=C/Nc2ccc(S(=O)(=O)Nc3cccc(C(C)=O)c3)cc2)cc1	5.62µM	?	.	.	.	.
Cc1cccc(NC2=NC(=S)N(CC#N)C23CCCCC3)c1	?	.	11µM	.	.	.
COc1cc(/C=N/NC(=O)CCN2CCN(C)CC2)cc2c1OCO2	.	15.8µM	.	/	.	.
O=c1c(CCc2ccccc2)nc2cnc(N3CCNCC3)nc2n1CCc1ccccc1	?	/	?	/	40µM	.
COc1ccc(-c2noc(-c3ccc(NCc4ccco4)c([N+](=O)[O-])c3)n2)cc1OC	/	.	/	.	/	.
CN(C)c1ccc(/C=C/c2cccc3cc4ccccc4nc23)cc1	/	.	/	/	/	.
CCOC(=O)c1cc(S(=O)(=O)N2CCN(c3ccc(OC)cc3)CC2)[nH]n1	/	.	/	.	/	.
Cc1ccc(NC(=O)CCCN2C(=O)COc3ccc(C)cc32)c(C)c1	/	.	/	.	/	.
COC(=O)c1nnc(N[C@@H](Cc2c[nH]c3ccccc23)C(=O)OC)nc1C(=O)OC	.	/	.	.	.	/
Fc1ccc(/C=N/NC2=Nc3cccc4cccc2c34)cc1	?	.	1.1µM	.	?	?
O=C(NC(=S)NCCc1ccccc1)c1ccco1	?	.	6.3µM	.	.	.
CCNC(=S)N/N=C/c1ccc(C#N)cc1	18µM	/	7.1µM	.	.	.
CC(C)CCN1C(=O)c2ccccc2CC1(C)C(=O)NC1CCCCC1 (stereo not drawn)	/	.	/	.	/	.
C=CCn1c(OCc2ccccc2)n[nH]c1=S	18µM	/	4µM	/	.	.
O=C(O)c1ccc(/C=C2\COc3ccccc3C2=O)cc1	6.31µM	/	7.08µM	/	?	.
COC(=O)c1ccccc1-c1cc(C)cc2c1OC(CNC(=O)c1cnc(C)cn1)C2 (stereo not drawn)	/	/	/	/	/	.
CCOc1cc2[nH]c(=O)n(CCCCCC(=O)NCc3ccco3)c(=O)c2cc1OCC	.	22.4µM	.	.	.	.
O=c1c(O)c(-c2ccccc2)oc2cccc(O)c12	7.9µM	/	4µM	.	.	.
O=C(COc1ccc2c(c1)C(=O)CC1(CCCCC1)O2)NCc1ccccn1	.	25µM	.	.	.	?
CCOc1cc(CNC2CCCC2)cc(Cl)c1OCc1ccc(F)cc1	.	?	.	.	40µM	/
Nc1nnc(CC(=O)N/N=C/c2ccc(-c3ccccc3)o2)s1	.	.	.	.	?	.
NC(=S)N/N=C/c1ccc(/C=N/NC(N)=S)cc1	.	.	.	.	.	.
CCOc1cccc(=O)c2c(C)n(-c3ccc(C(=O)O)cc3)c(C)c12	?	.	?	.	28µM	.
Cc1cccc(C)c1Nc1c(-c2ccsc2)nc2ccccn12	/	28µM	/	.	/	.
CCS(=O)(=O)N1CC(=O)N(c2ccccc2C)C(C)(C(=O)NC2CCCCC2)C1 (stereo not drawn)	/	.	/	.	/	.
SMILES	VP16 counter	ClpP mod	RORg inh	Epigenetic derep	Sfp inh	PINK1 expr mod
CC(=O)Nc1ccccc1-c1nc(CNC(=O)c2ccc(-n3cccn3)cc2)c(C)o1	/	/	/	/	/	.
COC(=O)c1ccc(NC(=O)c2c(NCc3cccc(F)c3)sc3c2CCCC3)cc1	/	.	/	.	/	.
COc1ccc(CN(CCN(C)C)c2ccccn2)cc1	.	.	.	?	.	.
COc1ccc(-c2nc3ccccn3c2Cl)cc1	?	.	15.8µM	/	.	.
COc1cc([N+](=O)[O-])cc(/C=N/NC(=O)c2cncc(Br)c2)c1O	?	.	2.8µM	.	.	.
C/C(=N/NC(=O)c1ccc(Cl)s1)c1cccnc1	?	.	13µM	/	.	.
CC(=O)c1cccc(NC(=O)COc2ccccc2C(=O)Nc2ccccc2)c1	/	.	/	/	/	.
Cc1ccc(-n2ncc3c(N4CCCCC4)ncnc32)cc1	/	.	/	.	/	.
COc1ccccc1NC(=O)c1cc(S(=O)(=O)N(C)C2CCCCC2)ccc1F	/	.	/	.	/	.
Cc1cc(C)c2oc(-c3cccc(NC(=O)c4cc5ccccc5o4)c3)nc2c1	/	?	/	.	/	.
COc1ccccc1CNC(=O)c1cnc2sc(N3CCCCCC3)nn2c1=O	/	14µM	/	.	/	.
Cc1ccc(C(=O)NC(=S)NNS(=O)(=O)c2ccccc2)cc1	14µM	/	3.2µM	.	.	.
Cc1ccc(COC(=O)Cc2coc3cc(O)ccc23)cc1	7.08µM	.	5.62µM	/	.	.
Cc1ccc(-c2c3c(=O)n(C)c(=O)n(C)c3cn2-c2cc(C)ccc2O)cc1	/	3.5µM	/	.	/	.
CC(C)(C)c1cn(-c2ccc(F)cc2)c(=S)[nH]1	10µM	.	8.9µM	.	?	.
COc1cccc(N2CCN(C(=O)c3cccc(NC(=O)c4nsc5ccccc45)c3)CC2)c1	/	.	/	.	/	.
O=C(NC(=S)N1CCN(c2ccc([N+](=O)[O-])cc2Cl)CC1)c1ccco1	0.0316µM	.	0.02µM	.	.	.
CCCCNC(=O)CCCN1C(=O)CCn2nc(-c3cccn3C)cc21	/	.	/	.	/	.
CCOC(=O)C(=Cc1ccc(-c2ccsc2C(=O)OC)o1)C(=O)OCC	.	.	.	.	.	.
O=C(Cc1ccccc1)n1nc(-c2ccco2)nc1SCc1ccccc1	.	.	?	.	.	.
CCOC(=O)c1[nH]c2cc(OC)c(OC)cc2c1N	.	?	.	.	45µM	.
C/C(=N\NC(=O)c1cc(-c2ccccc2C)nc2ccccc12)c1cccnc1	.	.	?	/	.	.
CCOc1ccc(NCc2cc3cc(OC)ccc3[nH]c2=O)cc1	?	.	.	.	.	.
CCCc1c(C(=O)N/N=C/c2ccc(C)o2)nnn1-c1nonc1N	/	.	/	/	/	.
CNc1sc(C(=O)c2cccs2)c(N)c1-c1nc2ccccc2s1	3.98µM	.	?	.	12.6µM	.
SMILES	VP16 counter	ClpP mod	RORg inh	Epigenetic derep	Sfp inh	PINK1 expr mod
Cc1ccc(C)c(S(=O)(=O)c2cn(C)c3cc(N4CCCCC4C)c(F)cc3c2=O)c1 (stereo not drawn)	/	?	/	.	/	.
O=C(OCCNC(=O)c1cc2ccccc2oc1=O)c1cccnc1	.	?	.	.	.	.
CCc1nc2ccccc2n1Cc1ccccc1F	.[10 µM]	/	10µM	.	.	.
COc1ccc2[nH]c(=O)c(CN(C)C(=O)c3ccncc3)cc2c1	.	?	.	.	.	.
C=C1CC[C@H](O)C/C1=C/C=C1\CCC[C@]2(C)[C@@H]([C@H](C)CC[C@@H](O)C(C)(C)O)CC[C@@H]12	?	/	.	.	.	/
Cc1ccsc1/C=N/Nc1nc(=O)[nH]nc1C	10µM	/	5.62µM	.	.	.
CCOC(=O)NC(=S)Nc1ccc(C(C)(C)C)cc1	10µM	/	2µM	.	.	.
CCCn1nnnc1SCC(=O)c1ccc(NC(C)=O)cc1	.	.	.	.	79.4µM	.
Cc1cccc(NC(=O)c2nc[nH]c2C(=O)N[C@@H](CCCCNC(=O)OC(C)(C)C)C(=O)OC(C)(C)C)c1	15.8µM	.	6.31µM	.	.	.
Cc1nc(C)n(CC(=O)N2CCOc3ccc(CN4CCN(C)C[C@@H]4c4ccccc4)cc3C2)n1	/	/	/	/	/	.

Bioassay records as filed in PubChem BioAssay.
